Here are results for 13 compounds from PubChem BioAssay (NCI).

The panel holds about 83,000 compounds, 20% with a hit somewhere; the sample as a whole holds those more often.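 Percent growth is the endpoint: 0 to 100 indicates growth inhibition (40 means 60% inhibition), 0 means no net growth, and negative values indicate cell death.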 Values without a mark were called inactive. Activity calls are given as the source filed them. Rule for the calls: active = growth percent below 10; inactive = the rest.

Test systems include HT29 colon; U251 CNS; PC-3 prostate; SK-MEL-5 melanoma; UACC-62 melanoma; LOX IMVI melanoma; SK-MEL-28 melanoma; SK-MEL-2 melanoma; SNB-19 CNS; SNB-75 CNS.
Test in all cases: NCI-60 one-dose screen, 48 h (100 = growth as untreated, 0 = no growth, -100 = all killed)
Holding throughout (settings): 10 µM unless noted

For `CC(C)[O-].CC(C)[O-].CN(CCN(C)Cc1cc(F)cc(F)c1[O-])Cc1cc(F)cc(F)c1[O-].[Ti+4]`, the growth in the test on HT29 colon was -25.7% (active); in the test on U251 CNS, 4.7% (active); in the test with PC-3 prostate, 15.9%; in the test with SK-MEL-5 melanoma, -59.5% (active); in the test with UACC-62 melanoma, -22.8% (active); with LOX IMVI melanoma, -39% (active). For the same compound, the results for the growth with SK-MEL-28 melanoma and in the test with SK-MEL-2 melanoma were -23.3% (active) and -52% (active), respectively.

`CCCn1cnc2c1c(=O)n(CCCCC(C)=O)c(=O)n2C`: the growth in the test with HT29 colon is 95.8%; with SNB-19 CNS, 120%; in the test with U251 CNS it was 95.5%; with PC-3 prostate it was 99.2%; in the test on SK-MEL-5 melanoma it was 104%; in the test on LOX IMVI melanoma it was 98.2%. Moreover, the figures for the growth in the test on SK-MEL-28 melanoma and with SK-MEL-2 melanoma were 114% and 108%, respectively.

Take `CN1C(=O)C(=Cc2cn(Cc3ccccc3)c3ccc(Br)cc23)C(=O)N(C)C1=O`: the growth in the test on HT29 colon was 101%; in the test with SNB-19 CNS, 98.6%; in the test with U251 CNS, 97.5%; in the test on PC-3 prostate, 89.1%; in the test on UACC-62 melanoma, 73.3%; in the test with LOX IMVI melanoma, 102%. The growth in the test with SK-MEL-28 melanoma was 113%; with SK-MEL-2 melanoma it was 107%.

On to `Cc1c(C(N)=O)sc2c1C(=O)N(Cc1ccccc1)C1=NN=C(c3ccc(Cl)cc3)CN12`, for which the growth was 34.9% in the test on HT29 colon; 52.8% in the test on SNB-19 CNS; 29.9% in the test on U251 CNS; 57% in the test on SK-MEL-5 melanoma; 25.4% in the test on UACC-62 melanoma; 17.2% in the test with LOX IMVI melanoma. Further, the growth with SK-MEL-28 melanoma was 72.8%; in the test on SK-MEL-2 melanoma, 66.8%.

For `CCCCCCCC/C=C/CCCCCCCC1=NC(C)(C)CN1CCO`, the growth with HT29 colon was -42.1% (active); in the test on SNB-19 CNS it was 60.5%; with U251 CNS it was -35.5% (active); in the test on PC-3 prostate it was 22.8%; in the test with SK-MEL-5 melanoma it was 3.21% (active); in the test on UACC-62 melanoma, -64.4% (active). The growth in the test on LOX IMVI melanoma was -74.6% (active); in the test with SK-MEL-28 melanoma it was -68.4% (active); in the test with SK-MEL-2 melanoma it was -44.4% (active).

Regarding `COc1ccc(C2=NN(C(=O)c3cc(OC)c(OC)c(OC)c3)C(c3ccc(C#N)cc3)C2)cc1OC` (stereo not drawn), the growth in the test with HT29 colon is -8.4% (active); in the test with U251 CNS it was 21.5%; with PC-3 prostate, 31.4%; in the test on SK-MEL-5 melanoma, 17.7%; in the test on UACC-62 melanoma, 43.6%; in the test on LOX IMVI melanoma, 33.6%. For the same compound, the growth was 65.3% in the test with SK-MEL-28 melanoma and 35.6% in the test with SK-MEL-2 melanoma.

With `COc1ccc2nc(-c3ccc(-n4cncc4-c4ccc(OC)c(N)c4)cc3)sc2c1`, the growth with HT29 colon was 96.8%; in the test with SNB-19 CNS it was 98.6%; in the test with U251 CNS it was 105%; with PC-3 prostate, 84.6%; in the test on SK-MEL-5 melanoma it was 105%; with UACC-62 melanoma, 101%. Moreover, the growth is 113% in the test with LOX IMVI melanoma, 106% in the test on SK-MEL-28 melanoma and 112% in the test on SK-MEL-2 melanoma.

Consider `S=c1[nH]nc2sc3ccccc3n12`, for which the growth with SNB-75 CNS is 81.6%; with SNB-19 CNS it was 106%; in the test with U251 CNS, 105%; in the test with PC-3 prostate, 112%; with SK-MEL-5 melanoma, 106%; in the test with UACC-62 melanoma it was 97.4%. Moreover, the values for the growth in the test with LOX IMVI melanoma, with SK-MEL-28 melanoma and in the test with SK-MEL-2 melanoma were 99.2%, 114% and 103%, respectively.

Consider `c1cncc(CNc2ccccc2-c2nnc(Nc3ccc4c(c3)OCO4)o2)c1`, for which the growth was 8.59% (active) with HT29 colon; 38.7% with SNB-19 CNS; 23% with U251 CNS; 27.9% with PC-3 prostate; -4.21% (active) with SK-MEL-5 melanoma; 3.81% (active) in the test on UACC-62 melanoma. For the same compound, the growth with LOX IMVI melanoma was 8.28% (active); in the test with SK-MEL-28 melanoma, 43.7%; in the test on SK-MEL-2 melanoma it was 65.8%.

Turning to `CCOC(=O)c1c(NC(=O)C2CCCCC2C(=O)O)sc2c1CCCC2` (stereo not drawn), the growth with SNB-75 CNS was 97.3%; with SNB-19 CNS, 99.8%; with U251 CNS, 99.1%; in the test on PC-3 prostate, 101%; with SK-MEL-5 melanoma, 95.1%; in the test with UACC-62 melanoma, 103%. The growth with LOX IMVI melanoma was 90%; in the test with SK-MEL-28 melanoma, 110%; with SK-MEL-2 melanoma, 107%.

In the case of `CCCCCCCCCCSc1ncnc2nc[nH]c12`, the growth in the test on HT29 colon is 90.9%; in the test with SNB-19 CNS, 74.7%; in the test on U251 CNS, 68.8%; in the test with PC-3 prostate it was 79.8%; in the test with SK-MEL-5 melanoma it was 56.4%; in the test with UACC-62 melanoma, 69.9%. Also, the growth in the test on LOX IMVI melanoma was 56.3%; in the test on SK-MEL-28 melanoma, 116%; with SK-MEL-2 melanoma, 101%.

In the case of `C=CCOc1ccc2c(c1)CC[C@@H]1[C@@H]2CC[C@@]2(C)[C@H]1CC[C@]2(C)O`, the growth in the test on SNB-75 CNS was 93.3%; in the test with SNB-19 CNS, 110%; in the test on U251 CNS, 74.7%; with SK-MEL-5 melanoma, 95.3%; in the test on UACC-62 melanoma, 85%; in the test on LOX IMVI melanoma, 76.2%. Moreover, the growth with SK-MEL-28 melanoma is 97.2%.

For the compound `C=C(C)[C@@H]1C[C@H](O)Cc2cc(Cl)cc(Cl)c2N1`, the growth in the test with SNB-75 CNS is 87.4%; in the test on SNB-19 CNS it was 103%; in the test with U251 CNS, 94.7%; with SK-MEL-5 melanoma it was 102%; in the test on UACC-62 melanoma, 95%; in the test with LOX IMVI melanoma, 92.3%. In addition, in the test with SK-MEL-28 melanoma, the growth was 114%.
